Test results published in PubChem BioAssay (EPA / NIEHS).
Results filed as inconclusive are left out. The source made the active and inactive calls. How the source made its calls, unless noted: active means hit-call score of the fitted dose curve at least 0.9, where 1 is the maximum; inactive means score below 0.9.

Columns and labels:
[1] = target: human CYP19A1, CYP19A1 (gene 1588) (UniProt P11511); assay: NVS_ADME_hCYP19A1: NovaScreen (NVS) CYP450-related Enzyme Activity (ADME) Assay for human CYP19A1 (AID 2283098; active means hit-call score of the fitted dose curve at least 0.9, where 1 is the maximum)
Sequence of human CYP19A1, CYP19A1 (gene 1588) (P11511 whole entry, looked up): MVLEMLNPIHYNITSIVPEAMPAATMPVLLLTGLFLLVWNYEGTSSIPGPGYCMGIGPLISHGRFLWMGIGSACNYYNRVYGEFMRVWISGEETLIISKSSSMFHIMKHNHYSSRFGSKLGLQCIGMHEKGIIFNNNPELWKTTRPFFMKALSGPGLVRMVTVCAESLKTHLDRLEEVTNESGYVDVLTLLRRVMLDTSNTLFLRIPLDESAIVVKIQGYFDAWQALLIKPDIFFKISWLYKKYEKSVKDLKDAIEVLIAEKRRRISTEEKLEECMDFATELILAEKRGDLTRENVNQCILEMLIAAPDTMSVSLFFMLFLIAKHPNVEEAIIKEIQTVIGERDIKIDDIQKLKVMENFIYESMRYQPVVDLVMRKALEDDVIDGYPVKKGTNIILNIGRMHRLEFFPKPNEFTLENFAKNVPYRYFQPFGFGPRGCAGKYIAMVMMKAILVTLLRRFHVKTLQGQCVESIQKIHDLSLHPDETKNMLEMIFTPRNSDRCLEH
Method in brief: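 Biochem, cell-free; recombinant enzyme + specific substrate; fluorescence intensity at 0.5 h post-dose; 10 uM duplicate primary, conc. series for actives; acetonitrile = negative control/baseline; positive and negative controls on every plate.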

[2] = BSK_LPS_SRB: Viability Assessment in the BioMAP Diversity Plus: LPS Assay (AID 2283079); conditions: primary human HUVEC with PBMC;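 further: total protein by sulforhodamine B absorbance as a cytotoxicity measure; measured one day after compound addition; fitted in both directions against DMSO so loss or gain of signal counts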
Method in brief: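 Readout is SRB absorbance at 560 nm (0.1% stain, TCA-fixed parallel cultures) as a total-protein cytotoxicity measure. Cells: primary human umbilical vein endothelium plus peripheral blood mononuclear cells, 24 h after chemical exposure; DMSO served as baseline.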

[3] = read-out: Interleukin-1 alpha (IL1a), IL1A (gene 3552); assay: BSK_LPS_IL1a: BioMAP Diversity Plus: LPS Assay for Interleukin-1 alpha (IL1a) Biomarker Activity (AID 2283080); conditions: primary human HUVEC with PBMC; actives raise or lower the signal
Method in brief: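 ELISA read-out of IL-1 alpha from a human primary vascular co-culture (endothelium plus PBMC) under LPS, sampled 24 hours post-dosing. Activity was fitted in both directions relative to DMSO controls.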

[4] = read-out: Monocyte Chemoattractant Protein-1 (MCP1), CCL2 (gene 6347); assay: BSK_LPS_MCP1: BioMAP Diversity Plus: LPS Assay for Monocyte Chemoattractant Protein-1 (MCP1) Biomarker Activity (AID 2283081); conditions: primary human HUVEC with PBMC; actives raise or lower the signal;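 on AC50: secreted MCP-1 protein quantified by ELISA in culture supernatant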
Method in brief: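 Human endothelial–PBMC co-cultures were dosed with chemical, then LPS-driven MCP-1 levels were quantified by ELISA at 24 h. Activity in either direction was fitted versus DMSO negative control.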

[5] = BSK_LPS_PGE2: BioMAP Diversity Plus: LPS Assay for Prostaglandin E2 (PGE2) Biomarker Activity (AID 2283082); conditions: primary human HUVEC with PBMC; actives raise or lower the signal
Method in brief: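 HUVEC plus PBMC co-culture stimulated with LPS; secreted PGE2 quantified by ELISA 24 h after chemical dosing. Activity fitted bidirectionally against DMSO as negative control and baseline; parallel SRB total-protein staining served as cytotoxicity check.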

[6] = read-out: Tissue Factor, F3 (gene 2152); assay: BSK_LPS_TissueFactor: BioMAP Diversity Plus: LPS Assay for Tissue Factor Biomarker Activity (AID 2283084); conditions: primary human HUVEC with PBMC; actives raise or lower the signal
Method in brief: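 ELISA signal for cell-surface Tissue Factor (CD142) was read 24 h after compound dosing of an LPS-stimulated human endothelial–PBMC primary co-culture. Gain or loss of signal was scored relative to DMSO.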

[7] = read-out: Tumor necrosis factor (Homo sapiens) (UniProt P01375); assay: BSK_LPS_TNFa: BioMAP Diversity Plus: LPS Assay for Tumour Necrosis Factor alpha (TNFa) Biomarker Activity (AID 2283085); conditions: primary human HUVEC with PBMC; actives raise or lower the signal
Method in brief: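 Human umbilical vein endothelial cells co-cultured with PBMC were exposed to test chemical and TNFa measured by ELISA 24 h after dosing. Bidirectional curve fitting was done relative to DMSO as negative control and baseline.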

[8] = read-out: Vascular cell adhesion molecule 1 (VCAM1), VCAM1 (gene 7412); assay: BSK_LPS_VCAM1: BioMAP Diversity Plus: LPS Assay for Vascular cell adhesion molecule 1 (VCAM1) Biomarker Activity (AID 2283086); conditions: primary human HUVEC with PBMC; actives raise or lower the signal
Method in brief: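 Human umbilical vein endothelial cells co-cultured with peripheral blood mononuclear cells under LPS stimulation were exposed to test chemical for 24 h. VCAM-1 levels were then measured by ELISA, with bidirectional curve fitting relative to DMSO as negative control and baseline.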

[9] = read-out: CD38, CD38 (gene 952); assay: BSK_SAg_CD38: BioMAP Diversity Plus: SAg Assay for CD38 Biomarker Activity (AID 2283087); conditions: primary human HUVEC with PBMC; actives raise or lower the signal
Method in brief: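 Fluorescence ELISA of cell-surface CD38 served as the read-out, with either increase or decrease fitted against DMSO controls. Cells were a human umbilical vein endothelium plus PBMC co-culture under SEB/TSST-1 stimulation, measured 24 h after dosing.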

[10] = read-out: CD40, CD40 (gene 958); assay: BSK_SAg_CD40: BioMAP Diversity Plus: SAg Assay for CD40 Biomarker Activity (AID 2283088); conditions: primary human HUVEC with PBMC; actives raise or lower the signal
Method in brief: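 Compounds were dosed onto a human primary endothelial–PBMC co-culture, and after 24 h CD40 was quantified by ELISA using a fluorescence signal. Activity in either direction was fitted relative to DMSO.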

[11] = read-out: CD69, CD69 (gene 969); assay: BSK_SAg_CD69: BioMAP Diversity Plus: SAg Assay for CD69 Biomarker Activity (AID 2283089); conditions: primary human HUVEC with PBMC; actives raise or lower the signal;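 on AC50: cell surface CD69 protein quantified by ELISA with fluorescence detection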
Method in brief: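 Values derive from bidirectional fitting relative to DMSO vehicle. Cells: umbilical vein endothelium plus peripheral blood mononuclear cells, treated 24 h before fluorescent ELISA for CD69.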

[12] = read-out: Monocyte Chemoattractant Protein-1 (MCP1), CCL2 (gene 6347); assay: BSK_SAg_MCP1: BioMAP Diversity Plus: SAg Assay for Monocyte Chemoattractant Protein-1 (MCP1) Biomarker Activity (AID 2283090); conditions: primary human HUVEC with PBMC; actives raise or lower the signal
Method in brief: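 MCP-1 levels in the endothelial–PBMC SAg co-culture were quantified by ELISA at 24 h post-dosing; both increases and decreases versus DMSO scored. Cytotoxicity monitored by SRB total protein in parallel cultures.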

[13] = read-out: E-selectin (Homo sapiens) (UniProt P16581); assay: BSK_SAg_Eselectin: BioMAP Diversity Plus: SAg Assay for Eselectin Biomarker Activity (AID 2283091); conditions: primary human HUVEC with PBMC; actives raise or lower the signal
Method in brief: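 Co-culture: HUVEC + PBMC. Dose compound; 24 h. ELISA for E-selectin. Bidirectional fit vs DMSO.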

[14] = read-out: Monokine induced gamma interferon (MIG), CXCL9 (gene 4283); assay: BSK_SAg_MIG: BioMAP Diversity Plus: SAg Assay for Monokine induced gamma interferon (MIG) Biomarker Activity (AID 2283092); conditions: primary human HUVEC with PBMC; actives raise or lower the signal
Method in brief: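 Values reflect bidirectional fitting of ELISA-measured MIG against DMSO vehicle, taken 24 h after dosing of a co-culture of human umbilical vein endothelial cells and peripheral blood mononuclear cells.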

[15] = BSK_SAg_PBMCCytotoxicity: PBMC Cytotoxicity Assessment in the BioMAP Diversity Plus: SAg Assay (AID 2283093); conditions: primary human HUVEC with PBMC;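 further: PBMC viability measured as Alamar Blue reduction fluorescence at 546/580 nm; fitted both ways against DMSO so a hit may be loss or gain of signal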;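 on AC50: PBMC superantigen activated with SEB plus TSST-1 one hour after compound addition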
Method in brief: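 Compound added to 75,000 PBMC/well for 1 h; SEB and TSST-1 then added at 20 ng/mL final each; 90 h incubation; Alamar Blue 6 h; read 546/580 nm ex/em. Activity fitted bidirectionally relative to DMSO baseline.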

[16] = read-out: Interleukin-8 (IL8), CXCL8 (gene 3576); assay: BSK_SAg_IL8: BioMAP Diversity Plus: SAg Assay for Interleukin-8 (IL8) Biomarker Activity (AID 2283094); conditions: primary human HUVEC with PBMC; actives raise or lower the signal
Method in brief: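 Human umbilical vein endothelial cells co-cultured with peripheral blood mononuclear cells; IL-8 measured by ELISA 24 h after chemical dosing. Bidirectional concentration-response fitting used DMSO as negative control and activity baseline.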

[17] = BSK_SAg_Proliferation: Cell Proliferation Assessment in the BioMAP Diversity Plus: SAg Assay (AID 2283095); conditions: primary human HUVEC with PBMC;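 further: relative cell number as total protein by SRB absorbance in sub-confluent culture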
Method in brief: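 Human umbilical vein endothelial cells co-cultured with peripheral blood mononuclear cells; total protein measured by sulforhodamine B staining (0.1% SRB after 10% TCA fixation), absorbance at 560 nm, at 96 h. Bidirectional fit against DMSO baseline.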

[18] = target: Cytochrome P450 2C19 (Homo sapiens) (UniProt P33261); assay: NVS_ADME_hCYP2C19: NovaScreen (NVS) CYP450-related Enzyme Activity (ADME) Assay for human CYP2C19 (AID 2283113; active means hit-call score of the fitted dose curve at least 0.9, where 1 is the maximum;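 further: potency for inhibition seen as loss of fluorescent signal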)
Method in brief: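 Fluorescence intensity was measured 1 hour after chemicals were added to insect-cell-derived recombinant CYP2C19 with fluorogenic substrate. Decreased signal versus acetonitrile control was taken as reduced enzyme activity; initial testing used 10 uM in duplicate.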

Measured: AC50

Sequence of E-selectin (Homo sapiens) (P16581 whole entry, looked up): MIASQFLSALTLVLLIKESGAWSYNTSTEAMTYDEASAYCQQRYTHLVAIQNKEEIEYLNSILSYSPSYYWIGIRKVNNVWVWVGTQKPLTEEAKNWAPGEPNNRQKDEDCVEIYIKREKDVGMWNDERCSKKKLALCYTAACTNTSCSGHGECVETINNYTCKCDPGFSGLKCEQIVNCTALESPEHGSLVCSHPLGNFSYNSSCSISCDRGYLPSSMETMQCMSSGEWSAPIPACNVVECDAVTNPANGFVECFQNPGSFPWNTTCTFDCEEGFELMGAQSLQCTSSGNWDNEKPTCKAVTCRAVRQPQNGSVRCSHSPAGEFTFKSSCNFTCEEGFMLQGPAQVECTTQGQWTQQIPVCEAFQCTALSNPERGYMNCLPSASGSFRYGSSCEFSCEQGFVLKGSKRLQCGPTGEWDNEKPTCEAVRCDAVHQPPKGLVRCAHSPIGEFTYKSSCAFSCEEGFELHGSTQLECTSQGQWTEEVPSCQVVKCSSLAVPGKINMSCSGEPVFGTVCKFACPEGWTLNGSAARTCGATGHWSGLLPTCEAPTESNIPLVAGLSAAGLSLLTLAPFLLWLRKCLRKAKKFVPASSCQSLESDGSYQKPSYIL
Sequence of Tumor necrosis factor (Homo sapiens) (P01375 whole entry, looked up): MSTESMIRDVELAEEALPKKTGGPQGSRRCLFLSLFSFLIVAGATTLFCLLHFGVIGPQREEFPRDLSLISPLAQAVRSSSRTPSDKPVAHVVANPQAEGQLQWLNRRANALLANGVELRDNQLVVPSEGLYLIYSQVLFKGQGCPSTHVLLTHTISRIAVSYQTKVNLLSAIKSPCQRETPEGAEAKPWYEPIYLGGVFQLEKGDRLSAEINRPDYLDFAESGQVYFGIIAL

CCCCCCCC/C=C\CCCCCCCC(=O)O
inactive: [1]

CCCCNc1ccc(NCCCC)c2c1C(=O)c1ccccc1C2=O
inactive: [2] | [3] | [4] | [5] | [6] | [7] | [8] | [9] | [10] | [11] | [12] | [13] | [14] | [15] | [16] | [17]

CCO[Si](CCCN=C=O)(OCC)OCC
inactive: [2] | [3] | [4] | [5] | [6] | [7] | [8] | [9] | [10] | [11] | [12] | [13] | [14] | [15] | [16] | [17]

S=C(NC1CCCCC1)NC1CCCCC1
inactive: [2] | [3] | [4] | [5] | [6] | [7] | [8] | [9] | [10] | [11] | [12] | [13] | [14] | [15] | [16] | [17]

C#CC1(O)CC[C@H]2[C@@H]3CCC4=CCCC[C@@H]4[C@H]3CC[C@@]21C (some centres not stated)
inactive: [5]
active: [2] 20 µM | [3] 29.6 µM | [4] 35.7 µM | [6] 31.2 µM | [7] 33.3 µM | [8] 29.9 µM | [9] 35.1 µM | [10] 30.2 µM | [11] 29.7 µM | [12] 31.8 µM | [13] 35.9 µM | [14] 31.8 µM | [15] 20 µM | [16] 20 µM | [17] 12.3 µM | [18] 0.032 µM

O=c1c2ccccc2oc2ccccc12
inactive: [2] | [3] | [4] | [5] | [6] | [7] | [8] | [9] | [10] | [11] | [12] | [13] | [14] | [15] | [16] | [17]
